Assay results published in PubChem BioAssay (NCI).
The panel holds about 83,000 compounds, 20% with a hit somewhere; the sample as a whole holds those more often.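 Compound tested at a single concentration for 48 hours in 96-well plates; a percent growth value below 10 was scored as active.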 Calls of active or inactive are those of the source.

Legend:
Test in all cases: NCI-60 one-dose screen, 48 h (100 = growth as untreated, 0 = no growth, -100 = all killed)
Settings in all cases: 10 µM unless noted
HCT-15 colon = tested on: HCT-15 colon
HT29 colon = tested on: HT29 colon
SNB-75 CNS = tested on: SNB-75 CNS
SNB-19 CNS = tested on: SNB-19 CNS
U251 CNS = tested on: U251 CNS
PC-3 prostate = tested on: PC-3 prostate
SK-MEL-5 melanoma = tested on: SK-MEL-5 melanoma
UACC-62 melanoma = tested on: UACC-62 melanoma
LOX IMVI melanoma = tested on: LOX IMVI melanoma
SK-MEL-28 melanoma = tested on: SK-MEL-28 melanoma

Measured: growth

Nc1ccc(-c2ccncc2)cc1NC(=O)N1CCCC1
inactive: HCT-15 colon 100% | HT29 colon 72.9% | SNB-75 CNS 85% | SNB-19 CNS 106% | U251 CNS 89.8% | PC-3 prostate 91.2% | SK-MEL-5 melanoma 99.3% | UACC-62 melanoma 91.7% | LOX IMVI melanoma 112% | SK-MEL-28 melanoma 96.1%

CC(C)NS(=O)(=O)/N=C1\NC(=O)NC1=C(Cl)Cl
inactive: HCT-15 colon 86.3% | HT29 colon 99% | SNB-75 CNS 104% | SNB-19 CNS 94.3% | U251 CNS 90.6% | PC-3 prostate 94.5% | SK-MEL-5 melanoma 92.8% | UACC-62 melanoma 84.5% | LOX IMVI melanoma 94.8% | SK-MEL-28 melanoma 108%

COc1ccc(C(c2cc(OC)c(OC)c(OC)c2)N2CCCCC2)cc1 (stereo not given)
active: HT29 colon 7.93%
inactive: HCT-15 colon 20.6% | SNB-75 CNS 26.6% | SNB-19 CNS 30.4% | U251 CNS 26.1% | PC-3 prostate 25.1% | SK-MEL-5 melanoma 29.5% | UACC-62 melanoma 18.2% | LOX IMVI melanoma 36.3% | SK-MEL-28 melanoma 47.2%

Nc1nc2ccccc2c2c(=O)c3cc(Cl)ccc3sc12
inactive: HCT-15 colon 96.8% | HT29 colon 102% | SNB-75 CNS 91.2% | SNB-19 CNS 96.1% | U251 CNS 98.5% | PC-3 prostate 90.7% | SK-MEL-5 melanoma 96.5% | UACC-62 melanoma 93.4% | LOX IMVI melanoma 103% | SK-MEL-28 melanoma 109%

COc1ccc(-c2nc3c(c(-c4ccc(Cl)cc4)nn3-c3ccccc3)c(-c3ccccc3)c2C#N)cc1
inactive: HCT-15 colon 109% | HT29 colon 101% | SNB-75 CNS 85.7% | SNB-19 CNS 103% | U251 CNS 99.6% | PC-3 prostate 91.3% | SK-MEL-5 melanoma 100% | UACC-62 melanoma 98.5% | LOX IMVI melanoma 101% | SK-MEL-28 melanoma 108%

O=C1CCC(C(=O)N/N=C/c2cc(F)ccc2F)N1 (stereo not given)
inactive: HCT-15 colon 98.6% | HT29 colon 106% | SNB-75 CNS 80.7% | SNB-19 CNS 98.9% | U251 CNS 98% | PC-3 prostate 95.8% | SK-MEL-5 melanoma 100% | UACC-62 melanoma 98.1% | LOX IMVI melanoma 95.1% | SK-MEL-28 melanoma 108%

O=C(Cn1nc(-c2cccc3ccccc23)ccc1=O)NCc1cccc(Cl)c1
inactive: HCT-15 colon 28.9% [50 µM] | HT29 colon 43% [50 µM] | SNB-75 CNS 74.3% [50 µM] | SNB-19 CNS 45.3% [50 µM] | U251 CNS 35% [50 µM] | PC-3 prostate 19.6% [50 µM] | UACC-62 melanoma 35.2% [50 µM] | LOX IMVI melanoma 28.6% [50 µM] | SK-MEL-28 melanoma 56% [50 µM]
active: SK-MEL-5 melanoma 5.82% [50 µM]

Clc1ccc(Nc2ncc(Cc3cccc(Cl)c3Cl)s2)cc1
inactive: HCT-15 colon 92.3% | HT29 colon 95.7% | SNB-75 CNS 116% | SNB-19 CNS 98% | U251 CNS 85.7% | PC-3 prostate 88% | SK-MEL-5 melanoma 97.1% | UACC-62 melanoma 81.6% | LOX IMVI melanoma 97.7% | SK-MEL-28 melanoma 95.6%

Cc1cc2oc(/C=C/c3ccccc3)cc(=O)c2c(C)c1Cl
inactive: HCT-15 colon 95.7% | HT29 colon 107% | SNB-75 CNS 116% | SNB-19 CNS 89.8% | U251 CNS 94.3% | PC-3 prostate 96.7% | SK-MEL-5 melanoma 96% | UACC-62 melanoma 90.5% | LOX IMVI melanoma 109% | SK-MEL-28 melanoma 94.6%

O=C(NCc1ccc(Cn2c(=O)sn(-c3ccccc3)c2=O)cc1)OCc1ccc2cccc(O)c2n1
inactive: SNB-19 CNS 44.7%
active: HCT-15 colon -30.3% | HT29 colon -52.7% | SNB-75 CNS -22.6% | U251 CNS 9.01% | PC-3 prostate -68.9% | SK-MEL-5 melanoma -84.7% | UACC-62 melanoma -61.9% | LOX IMVI melanoma -95.3% | SK-MEL-28 melanoma -62.3%

CSc1ccc2c3c(n(CCCn4ccnc4)c(=O)c2c1)-c1ccccc1C3=O
active: LOX IMVI melanoma 1.75%
inactive: HCT-15 colon 61.1% | HT29 colon 27.1% | SNB-75 CNS 51.6% | SNB-19 CNS 33.2% | U251 CNS 12.7% | PC-3 prostate 45.6% | SK-MEL-5 melanoma 19.5% | UACC-62 melanoma 19.8% | SK-MEL-28 melanoma 78.5%

COC(=O)c1ccc2c(c1)c1c(C)c3cnccc3c(C)c1n2C
active: HCT-15 colon -8.77% | HT29 colon -10.9% | SNB-75 CNS 8.05% | SNB-19 CNS -1.59% | U251 CNS -16.5% | PC-3 prostate 5.43% | SK-MEL-5 melanoma -91.3% | UACC-62 melanoma -82.3% | LOX IMVI melanoma -55% | SK-MEL-28 melanoma -54.5%

COc1cc(-c2ccc(-c3ccc(C(=N)N)cc3)s2)cc(OC)c1OC
inactive: HCT-15 colon 58.9% | SNB-75 CNS 64.8% | SNB-19 CNS 69.1% | U251 CNS 26.2% | PC-3 prostate 53.4% | SK-MEL-5 melanoma 55.3% | UACC-62 melanoma 54.7% | LOX IMVI melanoma 27.2% | SK-MEL-28 melanoma 77.3%
active: HT29 colon 8.4%

O=C(/C=C/C12c3ccccc3C(c3ccccc31)C1C(=O)NC(=O)C12)c1ccc(I)cc1 (stereo not given)
inactive: HCT-15 colon 39.7% | HT29 colon 29.6% | SNB-75 CNS 63.6% | SNB-19 CNS 63.4% | U251 CNS 34.5% | PC-3 prostate 34.5% | SK-MEL-5 melanoma 69.5% | UACC-62 melanoma 51.9% | LOX IMVI melanoma 37.8% | SK-MEL-28 melanoma 64%

N[C@@H]1CCC[C@H]1NCCCCN1C(=O)c2cccc3cc([N+](=O)[O-])cc(c23)C1=O
inactive: HCT-15 colon 59.9% | HT29 colon 14.3% | SNB-75 CNS 38.1% | SNB-19 CNS 39.1% | U251 CNS 33.7% | PC-3 prostate 39% | SK-MEL-5 melanoma 62.4% | UACC-62 melanoma 66.3% | LOX IMVI melanoma 14.9% | SK-MEL-28 melanoma 85.7%

Cc1ccc2nc(-c3ccc(C(=O)N/N=C/c4ccc([N+](=O)[O-])cc4)cc3)[nH]c2c1
inactive: HCT-15 colon 102% | HT29 colon 102% | SNB-75 CNS 97.1% | SNB-19 CNS 104% | U251 CNS 107% | PC-3 prostate 98.2% | SK-MEL-5 melanoma 98.5% | UACC-62 melanoma 97.4% | LOX IMVI melanoma 98.8% | SK-MEL-28 melanoma 112%

CCN(CC)CCOc1ccc2c(-c3ccccc3)c(-c3ccc(OC)cc3)c(=O)oc2c1
inactive: HCT-15 colon 11.4% | HT29 colon 17% | SNB-75 CNS 82.6% | SNB-19 CNS 69% | U251 CNS 44.4% | PC-3 prostate 65.4% | SK-MEL-5 melanoma 25.9% | LOX IMVI melanoma 29.3% | SK-MEL-28 melanoma 43.1%
active: UACC-62 melanoma -15%

Cc1ccc(S(=O)(=O)N2CCCN(c3nc(-c4ccccc4)nc4nc(-c5ccccc5)oc34)CC2)cc1
inactive: HCT-15 colon 114% | HT29 colon 120% | SNB-75 CNS 105% | SNB-19 CNS 102% | U251 CNS 104% | PC-3 prostate 96.3% | SK-MEL-5 melanoma 98.9% | UACC-62 melanoma 101% | LOX IMVI melanoma 95.4% | SK-MEL-28 melanoma 108%

Cc1cc(=O)n(C(=S)Nc2ccc(Cl)cc2)c2cc(O)ccc12
inactive: HCT-15 colon 105% | HT29 colon 104% | SNB-75 CNS 86.1% | SNB-19 CNS 102% | U251 CNS 101% | PC-3 prostate 95.6% | SK-MEL-5 melanoma 95.3% | UACC-62 melanoma 100% | LOX IMVI melanoma 99.3% | SK-MEL-28 melanoma 114%

O=c1cc(CP(=O)(O)O)c2cc(O)c(-c3ccccc3)cc2o1
inactive: HCT-15 colon 101% | HT29 colon 108% | SNB-75 CNS 83.8% | SNB-19 CNS 96.8% | U251 CNS 100% | PC-3 prostate 98.6% | SK-MEL-5 melanoma 98.1% | UACC-62 melanoma 97.8% | LOX IMVI melanoma 99.5% | SK-MEL-28 melanoma 104%

CC(C)Cc1nc(Nc2ccccc2)[nH]c(=O)c1C#N
inactive: HCT-15 colon 60.5% | HT29 colon 51.7% | SNB-75 CNS 62.4% | SNB-19 CNS 54.8% | U251 CNS 55.8% | PC-3 prostate 38% | SK-MEL-5 melanoma 48.7% | UACC-62 melanoma 19.5% | LOX IMVI melanoma 48.7% | SK-MEL-28 melanoma 55.9%

COc1ccc(/C=N/Nc2c3ccccc3nc3ccccc23)cc1
inactive: HCT-15 colon 92.6% | HT29 colon 93.9% | SNB-75 CNS 93.4% | SNB-19 CNS 92.4% | U251 CNS 93.4% | PC-3 prostate 83.1% | SK-MEL-5 melanoma 90.4% | UACC-62 melanoma 91.1% | LOX IMVI melanoma 92.9% | SK-MEL-28 melanoma 108%

Cc1cccc(N=Nc2cccc(C)c2)c1
inactive: HCT-15 colon 96.3% | HT29 colon 102% | SNB-75 CNS 132% | SNB-19 CNS 92.4% | U251 CNS 106% | PC-3 prostate 104% | SK-MEL-5 melanoma 105% | UACC-62 melanoma 92.8% | LOX IMVI melanoma 105% | SK-MEL-28 melanoma 107%

COc1ccc(Nc2ncc(I)c(NCCCNC(=O)C3CCC3)n2)cc1
active: HCT-15 colon -18.8% | U251 CNS 2.43% | LOX IMVI melanoma -11.3%
inactive: HT29 colon 12.5% | SNB-75 CNS 39.4% | SNB-19 CNS 24.5% | PC-3 prostate 23.8% | SK-MEL-5 melanoma 23.3% | UACC-62 melanoma 22.9% | SK-MEL-28 melanoma 43.4%

CN(C)C1CN(C(=O)c2cc(-c3ccc4ncnc(N5CCc6cc(F)c(Cl)cc65)c4c3)cnc2N)C1
inactive: HT29 colon 14.8% | SNB-19 CNS 23.5% | U251 CNS 25%
active: HCT-15 colon 7.17% | SNB-75 CNS -27% | PC-3 prostate 7.13% | SK-MEL-5 melanoma -20.8% | UACC-62 melanoma -19.7% | LOX IMVI melanoma 7.5% | SK-MEL-28 melanoma 8.13%
